Hit rate of the full screen: of about 5,500 compounds, about 2,000 (36%) were called active. Roughly 18% stayed inconclusive and do not appear here. No stated cut-off is given here; in the data, active means normalized growth mostly below about 0.91 (no sharp cut-off); inconclusive means no clear call, values can overlap the other calls; inactive means mostly above about 0.92. This is one part of the list.
Assay: chemical genetic growth profiling, strain panel (AID 1159580);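 further: tested at 20 µM; growth read once vehicle control cultures reached saturation at 30 °C; 1 = growth at the plate median or of vehicle wells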
Conditions: S. cerevisiae deletion strains, growth OD
[1] = locus YAR019C, strain CDC15, stronger effect = lower value
[2] = locus YBL105C, strain PKC1, stronger effect = lower value
[3] = locus YBR135W, strain CKS1, stronger effect = lower value
[4] = locus YBR136W, strain MEC1, stronger effect = lower value
[5] = locus YBR160W, strain CDC28, stronger effect = lower value
[6] = locus YDL017W, strain CDC7, stronger effect = lower value
[7] = locus YDL028C, strain MPS1, stronger effect = lower value
[8] = locus YDL101C, strain DUN1, stronger effect = lower value
[9] = locus YDL108W, strain KIN28, stronger effect = lower value
[10] = locus YDL132W, strain cdc53, stronger effect = lower value
[11] = locus YDL214C, strain PRR2, stronger effect = lower value
[12] = locus YDR052C, strain DBF4, stronger effect = lower value
[13] = locus YDR054C, strain cdc34, stronger effect = lower value
[14] = locus YDR226W, strain ADK1, stronger effect = lower value
[15] = locus YDR477W, strain SNF1, stronger effect = lower value
[16] = locus YER123W, strain YCK3, stronger effect = lower value
[17] = locus YER133W, strain GLC7, stronger effect = lower value
[18] = locus YFL009W, strain cdc4, stronger effect = lower value
[19] = locus YFL029C, strain CAK1, stronger effect = lower value
[20] = locus YFR003C, strain YPI1, stronger effect = lower value
[21] = locus YFR019W, strain FAB1, stronger effect = lower value
[22] = locus YFR028C, strain CDC14, stronger effect = lower value
[23] = locus YGR040W, strain KSS1, stronger effect = lower value
[24] = locus YGR052W, strain FMP48, stronger effect = lower value
[25] = locus YGR092W, strain DBF2, stronger effect = lower value
[26] = locus YHR030C, strain SLT2, stronger effect = lower value
[27] = locus YHR079C, strain IRE1, stronger effect = lower value
[28] = locus YHR082C, strain KSP1, stronger effect = lower value
[29] = locus YHR205W, strain SCH9, stronger effect = lower value
[30] = locus YIL147C, strain SLN1, stronger effect = lower value
[31] = locus YJL095W, strain BCK1, stronger effect = lower value
[32] = locus YJL128C, strain PBS2, stronger effect = lower value
[33] = locus YJL157C, strain FAR1, stronger effect = lower value
[34] = locus YJR016C, strain ILV3, stronger effect = lower value
[35] = locus YJR066W, strain TOR1 (second series), stronger effect = lower value
[36] = locus YJR066W, strain TOR1, stronger effect = lower value
[37] = locus YKL048C, strain ELM1, stronger effect = lower value
[38] = locus YKL067W, strain YNK1, stronger effect = lower value
[39] = locus YKL101W, strain HSL1, stronger effect = lower value
[40] = locus YKL193C, strain SDS22, stronger effect = lower value
[41] = locus YKL203C, strain TOR2, stronger effect = lower value
[42] = locus YLR113W, strain HOG1, stronger effect = lower value
[43] = locus YLR133W, strain CKI1, stronger effect = lower value
[44] = locus YLR403W, strain SFP1, stronger effect = lower value
[45] = locus YML070W, strain DAK1, stronger effect = lower value
[46] = locus YMR001C, strain CDC5, stronger effect = lower value
[47] = locus YMR205C, strain PFK2 (second series), stronger effect = lower value
[48] = locus YMR277W, strain FCP1, stronger effect = lower value
[49] = locus YNL006W, strain LST8, stronger effect = lower value
[50] = locus YNL020C, strain ARK1, stronger effect = lower value
[51] = locus YNL161W, strain CBK1, stronger effect = lower value
[52] = locus YNL183C, strain NPR1, stronger effect = lower value
[53] = locus YNL207W, strain RIO2, stronger effect = lower value
[54] = locus YNL222W, strain SSU72, stronger effect = lower value
[55] = locus YNL307C, strain MCK1 (second series), stronger effect = lower value
[56] = locus YOL078W, strain AVO1, stronger effect = lower value
[57] = locus YOL136C, strain PFK27, stronger effect = lower value
[58] = locus YOR061W, strain CKA2, stronger effect = lower value
[59] = locus YOR119C, strain RIO1, stronger effect = lower value
[60] = locus YOR231W, strain MKK1, stronger effect = lower value
[61] = locus YOR329C, strain SCD5, stronger effect = lower value
[62] = locus YPL031C, strain PHO85, stronger effect = lower value
[63] = locus YPL153C, strain RAD53, stronger effect = lower value
[64] = locus YPL204W, strain HRR25, stronger effect = lower value
[65] = locus YPL209C, strain IPL1, stronger effect = lower value
[66] = locus YPL256C, strain CLN2, stronger effect = lower value
[67] = locus YPR025C, strain CCL1, stronger effect = lower value
[68] = locus YPR106W, strain ISR1, stronger effect = lower value
[69] = locus YPR111W, strain DBF20, stronger effect = lower value
[70] = strain NNK1, stronger effect = lower value
[71] = strain TSCII, stronger effect = lower value

Measured: normalized growth

Cc1ccc(C)n1-c1ccc(/C=C2/C(=O)Nc3ccccc32)cc1
inactive: [1] 0.957 | [2] 0.973 | [3] 0.975 | [4] 0.972 | [5] 0.962 | [6] 0.971 | [7] 0.964 | [8] 0.979 | [9] 0.968 | [10] 0.974 | [11] 0.91 | [12] 0.986 | [13] 0.983 | [14] 0.968 | [15] 0.931 | [16] 0.903 | [17] 0.932 | [18] 0.947 | [19] 0.957 | [20] 0.981 | [21] 0.948 | [22] 0.976 | [23] 0.945 | [24] 0.925 | [25] 0.839 | [27] 0.832 | [28] 0.907 | [29] 0.857 | [30] 0.97 | [31] 0.878 | [32] 0.973 | [33] 0.923 | [34] 0.972 | [35] 0.912 | [36] 0.794 | [37] 0.963 | [38] 0.887 | [39] 0.939 | [40] 0.979 | [41] 1.02 | [43] 0.926 | [44] 0.925 | [45] 0.916 | [46] 0.97 | [47] 0.932 | [48] 0.957 | [49] 0.976 | [50] 0.936 | [51] 0.975 | [52] 0.936 | [53] 0.974 | [54] 0.978 | [55] 0.947 | [56] 0.972 | [57] 0.9 | [58] 0.932 | [59] 0.942 | [60] 0.863 | [61] 0.977 | [62] 0.931 | [63] 0.92 | [64] 0.935 | [65] 0.977 | [67] 0.971 | [68] 0.968 | [69] 0.958 | [70] 0.959 | [71] 0.967
active: [26] 0.662 | [42] 0.837 | [66] 0.855

O=C1Nc2ccccc2/C1=C/c1ccc(Oc2ccccc2)nc1
active: [26] 0.615 | [42] 0.846 | [66] 0.859
inactive: [1] 0.965 | [2] 0.959 | [3] 0.957 | [4] 0.975 | [5] 0.962 | [6] 0.973 | [7] 0.966 | [8] 0.96 | [9] 0.967 | [10] 0.962 | [11] 0.866 | [12] 0.98 | [13] 0.948 | [14] 0.96 | [15] 0.874 | [16] 0.885 | [17] 0.898 | [18] 0.959 | [19] 0.975 | [20] 0.964 | [21] 0.95 | [22] 0.959 | [23] 0.892 | [24] 0.844 | [25] 0.803 | [27] 0.836 | [28] 0.82 | [29] 0.788 | [30] 0.947 | [31] 0.835 | [32] 0.877 | [33] 0.891 | [34] 0.967 | [35] 0.851 | [36] 0.775 | [37] 0.894 | [38] 0.857 | [39] 0.879 | [40] 0.959 | [41] 0.944 | [43] 0.86 | [44] 0.826 | [45] 0.915 | [46] 0.967 | [47] 0.889 | [48] 0.95 | [49] 0.975 | [50] 0.869 | [51] 0.976 | [52] 0.811 | [53] 0.962 | [54] 0.956 | [55] 0.843 | [56] 0.962 | [57] 0.897 | [58] 0.843 | [59] 0.867 | [60] 0.858 | [61] 0.967 | [62] 0.858 | [63] 0.845 | [64] 0.847 | [65] 0.971 | [67] 0.956 | [68] 0.957 | [69] 0.945 | [70] 0.971 | [71] 0.965

— PubChem BioAssay AID1159580 (chemical genetic matrix, 2015)
